The values that follow come from PubChem BioAssay (NCATS).

Experiment [1] in a line: Primary qHTS for inhibitors of nuclear receptor binding SET domain protein 2 (NSD2) in an isogenic RCH-ACV NSD2 p.E1099K mutant (9B) (AID 1645876). Also: nearly all actives have a fitted effect of over 70% in size. Also: potency is read from the fitted curve at half-maximal effect. On the technique in general: Quantitative high-throughput screening tests each substance at several concentrations.
Experiment [2] can be described thus: Primary qHTS for inhibitors of nuclear receptor binding SET domain protein 2 (NSD2) in an RCH-ACV wild type WT cells (2C) (AID 1645877). Also: nearly all actives have a fitted effect of over 70% in size. Also: potency is read from the fitted curve at half-maximal effect. As to activity change, negative = cell killing: % is scaled to controls: 0 for no effect and ±100 for the full control effect.
The nature of experiment [3]: NCATS anti-infectives library activity on the primary C. elegans qHTS viability assay (AID 1745855; calls by dose curve; also: potency is read from the fitted curve at half-maximal effect). The text has this: Assay Development and Screening Technology Laboratory (ADST)
National Center for Advancing Translational Sciences (NCATS), Rockville, MD
National Institute of Health (NIH), Bethesda, Maryland
Caenorhabditis elegans has helped elucidate the evolutionarily conserved genetics underlying pathways and cellular processes implicated in human disease and may be ideally positioned to reveal novel pharmacological properties of exiting drugs. The organism's short life cycle and microscopic size is applicable to the technical requirements of high-throughput screening. Here a quantitative high-throughput screening (qHTS)-based forward chemical biology platform has been developed using C. elegans. 384-well microtiter plate laser scanning cytometry was used in the rapid detection and quantification of the fluorescent protein-encoded phenotype to score worm viability. In a proof-of-concept study, the pharmacological qHTS profile obtained from a library of 643 anti-infective compounds.
1. Inglese, J., Auld, D. S., Jadhav, A., Johnson, R. L., Simeonov, A., Yasgar, A., Zheng, W., and Austin, C. P. (2006) Quantitative high-throughput screening: A titration-based approach that efficiently identifies biological activities in large chemical libraries, P Natl Acad Sci USA 103, 11473-11478.
2. Auld, D. S., Johnson, R. L., Zhang, Y. Q., Veith, H., Jadhav, A., Yasgar, A., Simeonov, A., Zheng, W., Martinez, E. D., Westwick, J. K., Austin, C. P., and Inglese, J. (2006) Fluorescent protein-based cellular assays analyzed by laser-scanning microplate cytometry in 1536-well plate format, Method Enzymol 414, 566-589.
3. Zuck, P., Lao, Z., Skwish, S., Glickman, J. F., Yang, K., Burbaum, J., and Inglese, J. (1999) Ligand-receptor binding measured by laser-scanning imaging, Proc Natl Acad Sci U S A 96, 11122-11127.
PROTOCOL TABLE (as described by Inglese J, Shamu CE and Guy RK. 2007)
SEQUENCE No. (e.g., 1, 2, 3, etc.); […] (e.g., C. elegans, Compounds, Incubation, Read, etc.); VALUE and DESCRIPTION.
1. C. elegans. Mixed population of OP50 E. coli fed PE254-GFP-FLuc C. elegans collected, bleached, and axenized eggs hatched overnight at 21 °C with 65 RPM shaking in M9 buffer.
2. Compounds. Library compounds, levamisole toxicity control and DMSO vehicle control added at 250 nL per well to 21 assay ready 384-well Greiner uClear plates and two DMSO control plates, transferred by Echo acoustic dispenser.
3. Media. Add 30 uL per well strained TOP10 E. coli capsules diluted to OD600 = 0.85 in S medium to 23 assay ready 384-well Greiner uClear plates.
4. C. elegans. Add 10 synchronized L1 worms per 30 uL per well to 23 assay ready 384-well Greiner uClear plates with bacterial capsules and compounds.
5. Detector. Worm GFP fluorescence measured on an Acumen eX3 laser cytometer within 2 hr of plating with settings as follows: Scan 1: Ex laser 488 nm; Detection Channel: Green, Voltage = 400, Sensitivity = 2, Trigger; Default reader settings; Data gated on perimeter, area, and peak intensity of detected objects.
6. Incubation. C. elegans grown in 384-well plates with bacterial capsules and compounds at 21 °C with 65 RPM shaking for 7 days.
7. Detector. C. elegans GFP fluorescence measured on an Acumen eX3 laser cytometer at day 0, 3 and day 7 with the following settings: Scan 1: Ex laser 488 nm; Detection Channel: Green, Voltage = 400, Sensitivity = 2, Trigger; Default reader settings; Data gated on perimeter, area, and peak intensity of detected objects. […]

Experiment [4] deals with Glutathione peroxidase 1 (Homo sapiens) (UniProt P07203). Kind of experiment: Primary qHTS Assay for Inhibitors of Recombinant Selenoprotein Glutathione Peroxidase 1 (GPX1) (AID 1845191). Also: nearly all actives have a fitted effect of over 65% in size. The gist of the method: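 Recombinant GPX1 (10 nM final) was preincubated with compound for 30 min at room temperature, then reacted with 1 mM GSH, 0.5 mM CHP, 0.5 mM NADPH and 100 nM glutathione reductase; NADPH fluorescence (340/450 nm) was read at 0 and 15 min.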
Glutathione peroxidase 1 (Homo sapiens), sequence (P07203 whole entry, looked up): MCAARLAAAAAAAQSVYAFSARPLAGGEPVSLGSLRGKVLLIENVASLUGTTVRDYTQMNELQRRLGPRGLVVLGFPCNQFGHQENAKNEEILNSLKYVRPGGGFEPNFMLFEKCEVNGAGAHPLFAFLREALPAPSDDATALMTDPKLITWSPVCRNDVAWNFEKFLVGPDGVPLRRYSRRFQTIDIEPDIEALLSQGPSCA

Experiment [5] concerns the target Catechol O-methyltransferase (Homo sapiens) (UniProt P21964). Kind of experiment: Confirmatory Screen for Target Class Profiling of Small Molecule Inhibitors of Methyltransferases (AID 1745852; calls by dose curve; also: potency is read from the fitted curve at half-maximal effect; as to activity change, negative = inhibition: % is scaled to controls: 0 for no effect and ±100 for the full control effect). Particulars: MTase-Glo luminescence, SAH detection, recombinant enzyme; measured here: COMT max response; stronger effect = lower value.
Experiment [6] deals with Guanidinoacetate N-methyltransferase (Homo sapiens) (UniProt Q14353). The experiment is described as above. To be noted: MTase-Glo luminescence, SAH detection, recombinant enzyme; activity change, negative = inhibition: at 57.3 µM (top of the series) unless noted.
Experiment [7] addresses Nicotinamide N-methyltransferase (Homo sapiens) (UniProt P40261). Described as above. Particulars: MTase-Glo luminescence, SAH detection, recombinant enzyme; measured here: NNMT max response; stronger effect = lower value.
In experiment [8] the target is Phenylethanolamine N-methyltransferase (Homo sapiens) (UniProt P11086). Described as above. To be noted: MTase-Glo luminescence, SAH detection, recombinant enzyme; measured here: PNMT max response; stronger effect = lower value.
Phenylethanolamine N-methyltransferase (Homo sapiens), sequence (P11086 whole entry, looked up): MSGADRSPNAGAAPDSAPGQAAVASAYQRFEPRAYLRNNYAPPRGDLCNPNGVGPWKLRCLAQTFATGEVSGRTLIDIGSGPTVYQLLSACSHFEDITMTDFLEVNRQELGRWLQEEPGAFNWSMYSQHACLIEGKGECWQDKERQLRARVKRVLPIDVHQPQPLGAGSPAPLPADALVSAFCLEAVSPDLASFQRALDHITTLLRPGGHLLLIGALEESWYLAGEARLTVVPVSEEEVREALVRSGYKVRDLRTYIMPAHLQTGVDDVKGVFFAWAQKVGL

“And” between values parts separate entries of the source, which are not always exact repeats. Identical values can stand only once. Results filed as inconclusive are left out. The source made the active and inactive calls. Unless noted, calls follow the shape of the dose curve; as a rule, active = well fitted curve in the direction sought with a large enough effect; inconclusive = small, poorly fitted or top-dose-only effect, or another doubt; inactive = no such curve, though single readings can be large; an effect the other way counts as inactive or inconclusive.

Nicotinamide N-methyltransferase (Homo sapiens), sequence (P40261 whole entry, looked up): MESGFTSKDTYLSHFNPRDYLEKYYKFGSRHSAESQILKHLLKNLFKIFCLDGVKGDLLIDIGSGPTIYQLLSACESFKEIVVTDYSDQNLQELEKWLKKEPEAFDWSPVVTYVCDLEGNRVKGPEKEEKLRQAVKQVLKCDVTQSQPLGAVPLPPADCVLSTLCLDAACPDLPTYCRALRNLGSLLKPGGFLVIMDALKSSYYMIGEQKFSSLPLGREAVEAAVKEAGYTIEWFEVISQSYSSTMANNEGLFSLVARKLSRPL
Catechol O-methyltransferase (Homo sapiens), sequence (P21964 whole entry, looked up): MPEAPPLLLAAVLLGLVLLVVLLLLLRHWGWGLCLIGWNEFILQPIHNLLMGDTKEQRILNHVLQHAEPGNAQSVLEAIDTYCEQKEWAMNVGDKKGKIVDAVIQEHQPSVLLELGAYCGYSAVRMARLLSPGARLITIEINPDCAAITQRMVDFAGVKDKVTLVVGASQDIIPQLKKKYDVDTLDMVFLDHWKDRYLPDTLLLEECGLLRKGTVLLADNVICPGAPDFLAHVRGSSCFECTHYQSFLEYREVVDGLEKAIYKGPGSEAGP

Take `CN(C)C1CCN(C(=O)c2ccc(NC(=O)Nc3nc(N4CCOCC4)nc(N4CCOCC4)n3)cc2)CC1`: the Potency was 25.2 nM (active) and 37.2 nM (active) in experiment [1]; 28.2 nM (active) and 37.2 nM (active) in experiment [2].
As for `CCCCCN(C)CCC(O)(P(=O)(O)O)P(=O)(O)O`, the outcome in experiment [1] was “inactive [at 4.96 µM]”. Further, the activity change, negative = cell killing in experiment [2] is 7.25% [at 4.96 µM] (inactive).
With `NS(=O)(=O)c1ccc(NC2=CC(=O)c3ccccc3C2=O)cc1`, the Potency entry in experiment [1] and in experiment [2] was “inactive” each time.
`COc1ccc2cc(-c3nc(-c4ccc(S(C)=O)cc4)[nH]c3-c3ccncc3)ccc2c1` (centres undefined): the Potency in experiment [1] was 23.5 µM (active) and 20.5 µM (active); in experiment [2], 26.3 µM (active) and 20.5 µM (active).
`O=C1c2ccccc2-[n+]2ccc3c([nH]c4ccccc43)c21`: the Potency in experiment [1] and in experiment [2] was 1.32 µM (active) in each case.
Regarding `COc1ccc2cccc(CCNC(C)=O)c2c1`, the Potency entry in experiment [1] and in experiment [2] was “inactive” in each case.
Consider `COc1cc(N2CCC(N3CCN(C)CC3)CC2)ccc1Nc1ncnc(Nc2ccccc2S(=O)(=O)C(C)C)n1`, for which the Potency in experiment [1] was 6.49 µM (active) and 9.34 µM (active); in experiment [2], 18.4 µM (active) and 10.5 µM (active).
Turning to `N[C@@]1(C(=O)O)CS(=O)(=O)[C@H]2[C@H](C(=O)O)[C@H]21`, the Potency result in experiment [1] and in experiment [2] was “inactive” throughout.
For the molecule `CCn1c(C(=O)N(C2CC2)C2CC2)cc2c3c(ncn3C)c(Nc3cc(C)n(C)n3)nc21`, the Potency in experiment [1] is 11.5 µM (active) and 16.6 µM (active).
On to `COc1ccc(-c2nc(N3CCOCC3)c3sc(CN(C)c4ncc(C(=O)NO)cn4)cc3n2)cn1`, for which the Potency in experiment [1] was 7.3 nM (active) and 29.5 nM (active); in experiment [2], 8.2 nM (active) and 33.2 nM (active); in experiment [3], 14.5 µM (active). Moreover, the Potency entry in experiment [4] was “inactive”.
With `CC[C@]1(O)C[C@@H]2CN(CCc3c([nH]c4ccccc34)[C@@](C(=O)OC)(c3cc4c(cc3OC)N(C)[C@H]3[C@@](O)(C(=O)OC)[C@H](OC(C)=O)[C@]5(CC)C=CCN6CC[C@]43[C@@H]65)C2)C1`, the Potency in experiment [1] is 33.5 nM (active) and 84.1 nM (active) and 57.8 nM (active); in experiment [2] it was 26.6 nM (active) and 53.1 nM (active) and 36.5 nM (active). The figures for the activity in experiment [5], in experiment [7] and in experiment [8] were 7.74%, -2.58% and 4.57%, respectively. For the same molecule, in experiment [6], the activity change, negative = inhibition stood at 10.8%.
In the case of `COc1ccc(C2Sc3ccccc3N(CCN(C)C)C(=O)C2OC(C)=O)cc1` (centres undefined), the Potency result in experiment [1] and in experiment [2] was “inactive” each time.
As for `CN1CCN(CCOc2cc(OC3CCOCC3)c3c(Nc4c(Cl)ccc5c4OCO5)ncnc3c2)CC1`, the Potency in experiment [1] is 3.25 µM (active) and 2.63 µM (active); in experiment [2] it was 5.15 µM (active) and 2.95 µM (active). Also, the activity is -14.1% in experiment [5], -34.6% in experiment [7] and -10.6% in experiment [8]. In experiment [6], the activity change, negative = inhibition is -0.0396%. The Potency result in experiment [4] is “inactive”.
As for `CC(=O)N(C)C1(c2ccccc2)CCN(CCC[C@]2(c3ccc(Cl)c(Cl)c3)CCCN(C(=O)c3ccccc3)C2)CC1`, the Potency in experiment [1] is 7.28 µM (active); in experiment [2] it was 5.78 µM (active). Further, the results for the activity in experiment [5], in experiment [7] and in experiment [8] were -5.14%, -62.2% and -6.52%, respectively. Also, the activity change, negative = inhibition in experiment [6] came out at 0%.
As to `Cc1nc(N)sc1-c1ccnc(Nc2ccc(N3CCOCC3)cc2)n1`, the Potency was 409 nM (active) and 590 nM (active) in experiment [1]; 459 nM (active) and 468 nM (active) in experiment [2]. The Potency result in experiment [4] was “inactive”.
Take `CC(C)(C)NC(=O)Nc1cccc(Nc2ncc(F)c(NC(C)(C)CO)n2)c1`: the Potency in experiment [1] was 5.78 µM (active); in experiment [2] it was 2.63 µM (active). Besides, the Potency result in experiment [4] is “inactive”.
Turning to `COc1ccc2c(Oc3ccc(NC(=O)c4c(C)n(CC(C)(C)O)n(-c5ccccc5)c4=O)cc3F)ccnc2c1`, the Potency in experiment [1] is 11.5 µM (active); in experiment [2] it was 14.5 µM (active). Further, the activity in experiment [5] is -4.14%; in experiment [7], -7.85%; in experiment [8], -1.86%. Further, the activity change, negative = inhibition in experiment [6] is -3.46%. The Potency entry in experiment [4] was “inactive”.
On to `COc1cc(N2CCC(N3CCN(C)CC3)CC2)ccc1Nc1ncc(Cl)c(Nc2ccccc2S(=O)(=O)C(C)C)n1`, for which the Potency is 1.29 µM (active) and 3.72 µM (active) in experiment [1]; 649 nM (active) and 1.48 µM (active) in experiment [2]; 27.1 µM (active) in experiment [6]. For the same molecule, the activity in experiment [5] is -29.5%; in experiment [7] it was -19%; in experiment [8] it was -27.6%. For the same molecule, the Potency entry in experiment [4] was “inactive”.
Consider `Oc1ccc(C2=Cc3ccc(O)cc3OC2)cc1`, for which the Potency in experiment [1] is 1.18 µM (active); in experiment [2], 1.32 µM (active). Moreover, in experiment [4], the Potency result was “inactive”.
As for `O=C(CCN1CCN(C(=O)OCc2cc(Cl)cc(Cl)c2)CC1)c1ccc2[nH]c(=O)oc2c1`, the Potency in experiment [1] was 18.6 µM (active); in experiment [2] it was 14.5 µM (active) and 18.6 µM (active). Further, the Potency result in experiment [4] is “inactive”.
As for `COc1cc2nc(-c3ccc(N4CCN(C)CC4)cc3)nc(NCCN3CCOCC3)c2cc1OC`, the values for the Potency in experiment [1] and in experiment [2] were 1.86 µM (active) and 2.09 µM (active), respectively. Further, the Potency result in experiment [4] was “inactive”.
For `CC(C)=CC[C@@H](O)C1=CC(=O)c2c(O)ccc(O)c2C1=O`, the Potency in experiment [1] was 23.5 µM (active); in experiment [2], 20.9 µM (active); in experiment [3] it was 16.3 µM (active).
